From PubChem BioAssay (Tox21)
Results filed as inconclusive are left out. Active and inactive are the calls of the source. Unless noted, the call rests on the fitted dose curve.

Assays:
[1] = biological target: Acetylcholinesterase (Homo sapiens) (UniProt P22303); assay: Acetylcholinesterase (AChE) small molecule antagonists: colormetric cell-based qHTS assay (AID 1347395); further: nearly all actives have a fitted effect of over 30% in size; further: potency means the concentration at half of the fitted maximal effect
In short: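 Endogenous AChE of human neuroblastoma SH-SY5Y cells was measured with an Ellman-type DTNB/acetylthiocholine mix. Compound pretreatment lasted 30 min at 37 C; substrate reaction ran 90 min at 37 C.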

[2] = biological target: Acetylcholinesterase (Homo sapiens) (UniProt P22303); assay: Acetylcholinesterase (AChE) small molecule antagonists: enzyme-based qHTS assay (AID 1347397); details: Potency: AChE enzyme activity inhibition; outcome: AChE enzyme activity inhibition; further: nearly all actives have a fitted effect of over 55% in size; further: potency means the concentration at half of the fitted maximal effect
In short: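 rhAChE 50 mU/mL (dispensed) + cpd or DMSO, 30 min RT; add DTNB/acetylthiocholine cocktail, 10 min RT; colorimetric thiocholine readout. qHTS, 1536-well format.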

[3] = biological target: Acetylcholinesterase (Homo sapiens) (UniProt P22303); assay: Acetylcholinesterase (AChE) small molecule antagonists: fluorescence cell-based qHTS assay (AID 1347398); details: Potency: AChE activity; outcome: AChE activity; further: nearly all actives have a fitted effect of over 50% in size
In short: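 Read-out is Thiolite Green fluorescence at Ex/Em = 490/520 nm, formed by reaction with thiocholine released when cellular AChE in SH-SY5Y cells hydrolyzes acetylthiocholine. Compounds were preincubated 30 min at 37 C before substrate.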

[4] = biological target: Acetylcholinesterase (Homo sapiens) (UniProt P22303); assay: Acetylcholinesterase (AChE) small molecule antagonists: enzyme-based qHTS assay with human liver microsomes (AID 1347399); details: Potency: qHTS inhibition; outcome: qHTS inhibition; further: nearly all actives have a fitted effect of over 60% in size
In short: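 Recombinant human AChE (50 mU/mL in the enzyme mix) and human liver microsomes (0.25 mg/mL final) were preincubated with compound and NADPH (0.25 mg/mL final) for 30 min at 37 C. Acetylthiocholine/DTNB was then added; thiocholine was read colorimetrically after 10 min at room temperature.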

[5] = qHTS assay for small molecule agonists of the p53 signaling pathway (AID 651631); further: nearly all actives have a fitted effect of over 15% in size; further: potency means the concentration at half of the fitted maximal effect
In short: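 HCT-116 p53RE-bla reporter line, 16 h compound treatment at 37 °C, then fluorescence after 2 h with B/G FRET substrate.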

Aromatase (Homo sapiens) = Aromatase (Homo sapiens) (UniProt P11511); assay: qHTS assay to identify aromatase inhibitors (AID 743083; active means well fitted curve in the direction sought with a large enough effect in the repeat runs; an effect the other way counts as inactive or inconclusive; further: nearly all actives have a fitted effect of over 55% in size; further: potency means the concentration at half of the fitted maximal effect; on activity, negative = inhibition: series mostly up to about 70 µM)
[6] = biological target: Aryl hydrocarbon receptor (Homo sapiens) (UniProt P35869); assay: qHTS assay to identify small molecule that activate the aryl hydrocarbon receptor (AhR) signaling pathway (AID 743085; active means well fitted curve in the direction sought with a large enough effect in the repeat runs; an effect the other way counts as inactive or inconclusive;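 further: HG2L7.5c1 human HepG2 liver cells with stably integrated DRE-driven firefly reporter; series mostly up to about 70 µM; nearly all actives have a fitted effect of over 15% in size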)
In short: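 Steps: seed HepG2-AhR-luc cells; allow 5 h at 37C; pin-transfer test compound or vehicle; incubate 24 h at 37C; add viability dye (30 min, 37C) and read fluorescence; add luciferase substrate (30 min, RT) and read luminescence.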

[7] = biological target: Glucocorticoid receptor (Homo sapiens) (UniProt P04150); assay: qHTS assay to identify small molecule antagonists of the glucocorticoid receptor (GR) signaling pathway (AID 720692; active means well fitted inhibition curve with a large enough effect in the signal ratio in the repeat runs, not every such curve was filed as active; the % refers to the signal ratio)
In short: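 Fluorescence from cleaved LiveBLAzer B/G FRET substrate reports GRE-driven beta-lactamase in HeLa cells; compounds are tested against 5 nM dexamethasone (final) over 18 h at 37 C, substrate incubation 2 h at room temperature.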

[8] = qHTS assay for small molecule activators of the heat shock response signaling pathway (AID 743210; active means well fitted activation curve with a large enough effect in the signal ratio in the repeat runs, with a control signal flat, not every such curve was filed as active; the % refers to the signal ratio;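 further: HeLa cells with beta-lactamase reporter driven by heat shock elements; series mostly up to about 63 µM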)
In short: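 HeLa HSE-bla cells, overnight plating; cpd in DMSO 5 h, 37 C; LiveBLAzer B/G FRET substrate 2.5 h RT; fluorescence intensity read.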

[9] = biological target: Peroxisome proliferator-activated receptor delta (Homo sapiens) (UniProt Q03181); assay: qHTS assay to identify small molecule antagonists of the peroxisome proliferator-activated receptor delta (PPARd) signaling pathway (AID 743215; active means well fitted inhibition curve with a large enough effect in the signal ratio in the repeat runs, not every such curve was filed as active; the % refers to the signal ratio;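 further: cells stimulated with agonist L165041 at 300 nM final during compound exposure; series mostly up to about 62 µM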)
In short: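 Antagonist-mode beta-lactamase reporter screen: HEK293H cells with UAS-bla under PPARd control, stimulated by 300 nM L165041 (final) alongside test compound for 17 h at 37 C, then FRET fluorescence after 2 h substrate incubation.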
On the % scale 0 is the no-effect control and ±100 the full control effect.

Sequence of Aryl hydrocarbon receptor (Homo sapiens) (P35869 whole entry, looked up): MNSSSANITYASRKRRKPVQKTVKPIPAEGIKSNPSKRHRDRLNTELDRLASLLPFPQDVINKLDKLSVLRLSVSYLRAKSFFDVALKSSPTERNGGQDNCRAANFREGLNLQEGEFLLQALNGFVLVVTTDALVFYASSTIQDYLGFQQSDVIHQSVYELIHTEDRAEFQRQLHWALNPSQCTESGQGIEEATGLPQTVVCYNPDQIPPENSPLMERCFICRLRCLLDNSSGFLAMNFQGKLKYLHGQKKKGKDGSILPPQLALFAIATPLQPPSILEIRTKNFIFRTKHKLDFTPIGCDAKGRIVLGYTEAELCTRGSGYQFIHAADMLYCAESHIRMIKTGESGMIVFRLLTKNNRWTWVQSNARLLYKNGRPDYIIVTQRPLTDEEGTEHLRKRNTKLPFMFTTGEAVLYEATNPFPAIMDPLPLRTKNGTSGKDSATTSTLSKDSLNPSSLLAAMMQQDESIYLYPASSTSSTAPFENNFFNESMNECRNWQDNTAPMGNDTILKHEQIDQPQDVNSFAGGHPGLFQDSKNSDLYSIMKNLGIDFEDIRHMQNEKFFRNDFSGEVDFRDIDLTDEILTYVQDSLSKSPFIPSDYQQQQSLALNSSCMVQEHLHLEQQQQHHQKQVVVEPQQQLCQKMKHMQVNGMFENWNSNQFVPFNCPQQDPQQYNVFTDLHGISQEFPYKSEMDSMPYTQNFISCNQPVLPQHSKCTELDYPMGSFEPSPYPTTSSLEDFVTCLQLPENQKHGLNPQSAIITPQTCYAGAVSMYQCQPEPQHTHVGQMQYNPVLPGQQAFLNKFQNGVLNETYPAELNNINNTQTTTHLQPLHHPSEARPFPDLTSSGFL
Sequence of Glucocorticoid receptor (Homo sapiens) (P04150 whole entry, looked up): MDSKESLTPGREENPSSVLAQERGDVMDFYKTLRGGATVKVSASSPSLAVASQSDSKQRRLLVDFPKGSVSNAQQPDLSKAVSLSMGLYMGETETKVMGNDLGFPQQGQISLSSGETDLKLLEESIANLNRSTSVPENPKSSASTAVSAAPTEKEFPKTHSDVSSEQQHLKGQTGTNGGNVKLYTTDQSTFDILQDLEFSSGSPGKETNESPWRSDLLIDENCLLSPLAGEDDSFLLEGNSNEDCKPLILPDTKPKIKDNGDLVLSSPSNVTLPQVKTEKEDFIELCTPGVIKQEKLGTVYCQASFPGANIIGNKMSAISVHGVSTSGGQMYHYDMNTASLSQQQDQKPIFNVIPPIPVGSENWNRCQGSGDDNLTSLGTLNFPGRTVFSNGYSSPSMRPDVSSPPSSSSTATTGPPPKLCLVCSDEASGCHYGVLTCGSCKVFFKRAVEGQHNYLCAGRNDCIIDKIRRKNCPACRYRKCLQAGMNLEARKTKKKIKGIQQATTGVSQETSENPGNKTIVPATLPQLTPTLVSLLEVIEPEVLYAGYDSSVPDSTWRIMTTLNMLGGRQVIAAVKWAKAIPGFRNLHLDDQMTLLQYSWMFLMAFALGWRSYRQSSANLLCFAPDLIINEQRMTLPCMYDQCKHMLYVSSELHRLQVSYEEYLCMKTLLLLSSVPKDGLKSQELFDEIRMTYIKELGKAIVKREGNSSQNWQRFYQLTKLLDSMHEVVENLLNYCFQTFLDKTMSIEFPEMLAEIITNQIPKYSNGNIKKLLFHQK
Sequence of Acetylcholinesterase (Homo sapiens) (P22303 whole entry, looked up): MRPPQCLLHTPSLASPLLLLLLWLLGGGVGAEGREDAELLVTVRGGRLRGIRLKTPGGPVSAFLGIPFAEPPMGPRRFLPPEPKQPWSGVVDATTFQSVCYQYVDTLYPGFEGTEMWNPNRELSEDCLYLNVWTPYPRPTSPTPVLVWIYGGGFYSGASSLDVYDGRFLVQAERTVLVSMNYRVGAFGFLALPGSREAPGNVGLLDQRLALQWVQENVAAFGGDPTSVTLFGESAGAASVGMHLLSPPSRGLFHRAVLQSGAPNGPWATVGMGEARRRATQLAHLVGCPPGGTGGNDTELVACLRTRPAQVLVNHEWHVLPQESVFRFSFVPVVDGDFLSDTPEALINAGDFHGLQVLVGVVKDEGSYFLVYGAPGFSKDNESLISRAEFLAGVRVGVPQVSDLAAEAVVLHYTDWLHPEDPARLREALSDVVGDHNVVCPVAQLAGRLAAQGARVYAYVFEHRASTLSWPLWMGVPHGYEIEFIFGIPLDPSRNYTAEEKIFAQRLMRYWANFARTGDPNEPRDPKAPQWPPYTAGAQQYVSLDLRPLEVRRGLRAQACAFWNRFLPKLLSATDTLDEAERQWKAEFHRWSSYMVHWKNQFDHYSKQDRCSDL
Sequence of Aromatase (Homo sapiens) (P11511 whole entry, looked up): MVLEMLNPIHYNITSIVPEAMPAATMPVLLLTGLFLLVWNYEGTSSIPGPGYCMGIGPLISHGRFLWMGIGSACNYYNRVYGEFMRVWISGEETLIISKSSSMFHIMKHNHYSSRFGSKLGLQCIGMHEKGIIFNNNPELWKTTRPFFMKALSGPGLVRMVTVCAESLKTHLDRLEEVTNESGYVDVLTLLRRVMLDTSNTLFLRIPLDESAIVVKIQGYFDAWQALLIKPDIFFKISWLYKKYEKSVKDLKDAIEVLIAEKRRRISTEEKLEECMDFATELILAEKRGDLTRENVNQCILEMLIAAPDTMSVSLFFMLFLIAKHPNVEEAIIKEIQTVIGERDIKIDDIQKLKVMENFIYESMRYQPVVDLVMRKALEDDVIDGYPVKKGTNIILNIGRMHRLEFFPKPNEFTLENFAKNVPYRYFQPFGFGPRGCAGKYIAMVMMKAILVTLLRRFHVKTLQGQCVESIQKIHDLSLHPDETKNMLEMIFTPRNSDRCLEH
Sequence of Peroxisome proliferator-activated receptor delta (Homo sapiens) (Q03181 whole entry, looked up): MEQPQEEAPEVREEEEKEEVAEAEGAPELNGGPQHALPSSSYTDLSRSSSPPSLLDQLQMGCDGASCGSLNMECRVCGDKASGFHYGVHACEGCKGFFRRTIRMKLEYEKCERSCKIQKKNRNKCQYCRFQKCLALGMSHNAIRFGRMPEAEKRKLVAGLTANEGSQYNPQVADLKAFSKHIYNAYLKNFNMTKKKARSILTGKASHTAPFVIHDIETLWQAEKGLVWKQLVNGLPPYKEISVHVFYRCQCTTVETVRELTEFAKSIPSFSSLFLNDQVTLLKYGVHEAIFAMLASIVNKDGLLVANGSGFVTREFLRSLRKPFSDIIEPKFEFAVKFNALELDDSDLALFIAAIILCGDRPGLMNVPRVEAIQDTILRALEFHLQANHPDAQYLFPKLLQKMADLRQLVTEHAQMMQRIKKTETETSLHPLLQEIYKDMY

O=C(O)c1ccc(O)c(O)c1
inactive: Potency [1] | Potency [2] | Potency [3] | Potency [4]

CC(C)(c1cc(Br)c(OCCO)c(Br)c1)c1cc(Br)c(OCCO)c(Br)c1
active: Potency [5] 42.3 µM | Potency (Aromatase (Homo sapiens)) 42.3 µM
inactive: outcome [6] | Potency [1] | Potency [2] | Potency [3] | Potency [4]

C[n+]1cc2c3c(ccc2c2ccc4cc5c(cc4c21)OCO5)OCO3
inactive: activity change, negative = inhibition [4] -3.24% [at 23.6 µM]
active: Potency [1] 10.7 µM | Potency [2] 16.9 µM

Cc1c(I)c(=O)n(-c2ccccc2)n1C
inactive: Potency [1] | Potency [2] | Potency [4]

C1=C\CC/C=C\CC/C=C\CC/1
inactive: Potency [5] | Potency [7] | Potency [1] | Potency [2] | Potency [3] | Potency [4]

Cc1ccc(-c2ccccc2)cc1
inactive: Potency [1] | Potency [2] | Potency [4]

O=C(Oc1ccccc1)c1ccccc1C(=O)Oc1ccccc1
inactive: Potency (Aromatase (Homo sapiens)) | Potency [1] | Potency [2] | Potency [3] | Potency [4]

Cc1ccccc1S
inactive: Potency [1] | Potency [2] | Potency [3] | Potency [4]

NCc1cccc(C2CCN(C(=O)c3ccc(C#Cc4ccccc4F)o3)CC2)c1
inactive: Potency [1] | Potency [4]
active: Potency [2] 79.6 µM

O=[N+]([O-])c1cncn1CCN1CCOCC1
inactive: Potency [1] | Potency [2] | Potency [3] | Potency [4]

CCCCCCOC(=O)CC
inactive: Potency [1] | Potency [2] | Potency [4]

Cc1ccc([N+](=O)[O-])cc1Cl
inactive: Potency [1] | Potency [2] | Potency [4]

Cc1ccc(N)cc1[N+](=O)[O-]
inactive: Potency [5] | Potency (Aromatase (Homo sapiens)) | Potency [1] | Potency [2] | Potency [3] | Potency [4]

Cc1onc(-c2ccccc2)c1-c1ccc(S(N)(=O)=O)cc1
inactive: Potency [1] | Potency [2] | Potency [4]

Cc1onc(-c2c(Cl)cccc2Cl)c1C(=O)Cl
inactive: Potency [1] | Potency [2] | Potency [4]

Cc1ccccc1C
inactive: Potency [5] | Potency [7] | Potency [1] | Potency [2] | Potency [3] | Potency [4]

CC(C)(Cc1c[nH]c2ccccc12)NCC(O)COc1ccccc1C#N (configuration not stated)
inactive: Potency [1] | Potency [2] | Potency [4]

NC/C=C/C(=O)O
inactive: Potency [1] | Potency [2] | Potency [4]

CN1CCC(N(Cc2cccs2)c2ccccc2)CC1
inactive: Potency [7] | outcome [6] | Potency [1] | Potency [2] | Potency [3] | Potency [4]

Cc1cc(C(C#N)c2ccc(Cl)cc2)c(Cl)cc1NC(=O)c1cc(I)cc(I)c1O (configuration not stated)
inactive: outcome [6] | Potency [1] | Potency [2] | Potency [3] | Potency [4]

CC(=O)CC(C)C
inactive: Potency [5] | Potency (Aromatase (Homo sapiens)) | outcome [6] | outcome [8] | Potency [1] | Potency [2] | Potency [3] | Potency [4]

CC(=O)NC(Cc1ccccc1)C(=O)O (configuration not stated)
inactive: Potency [1] | Potency [2] | Potency [4]

C[N+]12CCC(CC1)C(OC(=O)C(O)(c1ccccc1)c1ccccc1)C2 (configuration not stated)
inactive: Potency [5] | Potency [7] | Potency (Aromatase (Homo sapiens)) | outcome [6] | outcome [9] | Potency [1] | Potency [2] | Potency [3]

CCCCCCCCCCCCCc1ccccc1
inactive: Potency [1] | Potency [2] | Potency [4]

CC(C)(C)C(=O)OCOC(=O)C1N2C(=O)CC2S(=O)(=O)C1(C)C (configuration not stated)
inactive: Potency [1] | Potency [2] | Potency [3] | Potency [4]

Cc1ccc(C)c(N)c1
inactive: Potency [5] | Potency [1] | Potency [2] | Potency [3]

CC(C)(C)NSc1nc2ccccc2s1
inactive: Potency [1] | Potency [2] | Potency [4]

Brc1cc(Br)c(Oc2cc(Br)c(Br)cc2Br)cc1Br
inactive: outcome [6] | Potency [1] | Potency [2] | Potency [3] | Potency [4]

CCC(Cc1ccccc1)(C(=O)c1ccc(N2CCOCC2)cc1)N(C)C (configuration not stated)
inactive: Potency [1] | Potency [2] | Potency [4]

Cc1ccc(O)c(O)c1
inactive: Potency [1] | Potency [2] | Potency [4]

CC(=O)Nc1cc(S(=O)(=O)O)cc2cc(S(=O)(=O)O)c(N=Nc3ccccc3)c(O)c12
inactive: Potency [1] | Potency [2] | Potency [4]

O=C(CCN1CCN2CCCC2C1)N1c2ccccc2Sc2ccc(Cl)cc21 (configuration not stated)
inactive: activity, negative = inhibition [1] 0% [at 23.6 µM] | activity change, negative = inhibition [2] 0.831% [at 23.6 µM] | activity change, negative = inhibition [4] 1.34% [at 23.6 µM]

C[C@@H](O)[C@H]1C(=O)N2C(C(=O)O)=C(S[C@@H]3CN[C@H](CNS(N)(=O)=O)C3)[C@H](C)[C@H]12
inactive: Potency [1] | Potency [2] | Potency [4]

CC1=CCCC(C)(C)C12CCC(C)O2 (configuration not stated)
inactive: Potency [1] | Potency [2] | Potency [4]

CCN(CC)CC
inactive: Potency [1] | Potency [2] | Potency [4]

CCCCC/C=C\C=C\C(=O)OCC
inactive: Potency [1] | Potency [2] | Potency [4]

CC1=C(C)C(=O)C(CCCCC#CCCCC#CCO)=C(C)C1=O
inactive: Potency [1] | Potency [2] | Potency [4]

NS(=O)(=O)c1cc2c(cc1C(F)(F)F)NC(Cc1ccccc1)NS2(=O)=O (configuration not stated)
inactive: Potency [2] | Potency [4]
active: Potency [1] 38.9 µM

CC1=C(/C=C/C(C)=C\C=C\C(C)=C\C(=O)O)C(C)(C)CCC1
inactive: Potency [1] | Potency [2] | Potency [4]

N[C@@H]1CONC1=O
inactive: Potency [1] | Potency [2] | Potency [4]
